According to the supplement of paper PMC6805474:

Assays:
[1] = system: Schistosoma mansoni schistosomula (NMRI); test: phenotypic severity score (0-4); higher = more antischistosomal effect, active = 2 or more; conditions: 10 µM
[2] = system: Schistosoma mansoni schistosomula (Liberian); test: drug effect (1 - score/DMSO control score) (fraction); higher = more antischistosomal effect, active = 0.5 or more; extreme values may be limits of the assay; conditions: 10 µM
In short: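 Drug effect was calculated by comparing the mean score of the test wells with the mean score of the DMSO wells, and any negative value was set to zero. Duplicate wells of 50 Liberian-strain S. mansoni schistosomula, mechanically transformed from cercariae and pre-incubated at least 12 h, received 10 µM compound in Medium 199 with 5% FCS at 37 °C, 5% CO2, with 0.1% DMSO in the comparison wells. Visual scoring at 10× took place at 24, 48 and 72 h on a quarter-point scale from 3 (normal) to 0 (dead), and a plate counted only if its DMSO wells averaged at least 2.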

[3] = system: Schistosoma mansoni schistosomula (LE); test: XTT viability relative to DMSO control; higher = more viable (less active); conditions: 72 h; 10 µM
Protocol: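 XTT/PMS was then added for a further 24 h (72 h total) and A450 was read. % viability = (sample - heat-killed control)/(DMSO control - heat-killed control) x 100, from duplicate wells in two independent experiments.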
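For phenotypic severity score (0-4) in this document: visual microscopic scoring of shape, motility and density changes versus 0.5% DMSO solvent controls, one point per descriptor, degeneracy or death scored 4, mean of duplicate wells.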

Compound | phenotypic severity score ([1]; 24 h) | phenotypic severity score ([1]; 48 h) | phenotypic severity score ([1]; 72 h) | drug effect ([2]; 24 h) | drug effect ([2]; 48 h) | drug effect ([2]; 72 h) | XTT viability [3] [%]
Nc1ncnc2c1c(Cc1cccc3ccccc13)nn2CC1CCNCC1 | 0 (inactive) | 0 (inactive) | 0 (inactive) | < 0 (inactive) | < 0 (inactive) | < 0 (inactive) | –
O=C(Nc1nnc(S)s1)c1cc(Br)ccc1Cl | 0 (inactive) | 0 (inactive) | 0 (inactive) | 0.05 (inactive) | 0.027 (inactive) | 0.0909 (inactive) | –
COc1nc2ccc(Br)cc2cc1[C@@H](c1ccccc1)[C@@](O)(CCN(C)C)c1cccc2ccccc12 | 2 (active) | 4 (active) | 4 (active) | 0.318 (inactive) | 0.8 (active) | 0.945 (active) | –
O=C(CCC1CCCCC1)Nc1cccc(-c2nnc(-c3ccco3)o2)c1 | 2 (active) | 4 (active) | 4 (active) | 0.182 (inactive) | 0.2 (inactive) | 0.167 (inactive) | –
CC(=O)Nc1ccc(NC(=O)c2cc(-c3cc(Cl)ccc3O)[nH]n2)cc1 | 0 (inactive) | 0 (inactive) | 0 (inactive) | 0.227 (inactive) | 0.15 (inactive) | 0.127 (inactive) | –
CCc1cc(=O)n(C)c(SC(C)C(=O)Nc2ccc(F)cc2)n1 (configuration not stated) | 0 (inactive) | 0 (inactive) | 1 (inactive) | 0.135 (inactive) | 0.111 (inactive) | < 0 (inactive) | –
CCN(CC)CCCCCCNc1cc(OC)cc2c(C)ccnc12 | 0 (inactive) | 0 (inactive) | 0 (inactive) | 0.1 (inactive) | 0.135 (inactive) | 0.167 (inactive) | –
O=C(Nc1nc(-c2ccccn2)cs1)c1cncn1-c1ccccc1 | 0 (inactive) | 0 (inactive) | 0 (inactive) | 0.0909 (inactive) | 0.15 (inactive) | 0.236 (inactive) | –
CCCc1ccc(S(=O)(=O)Nc2ccc(CN3CCN(CC4CC4)CC3)cc2)cc1 | 0 (inactive) | 0 (inactive) | 0 (inactive) | 0.15 (inactive) | 0.167 (inactive) | 0.375 (inactive) | –
Cc1nn2c(O)c3c(nc2c1-c1ccc(F)cc1)CCCC3 | 0 (inactive) | 0 (inactive) | 0 (inactive) | 0.409 (inactive) | 0.45 (inactive) | 0.509 (active) | –
FC(F)(F)c1ccc(N(c2cccnc2)C2CCN(c3ccc(C(F)(F)F)cn3)CC2)cc1 | 0 (inactive) | 0 (inactive) | 1 (inactive) | 0.2 (inactive) | 0.222 (inactive) | 0.312 (inactive) | –
COc1ccccc1C(C)NCC(=O)Nc1cc(C(F)(F)F)ccc1Cl (configuration not stated) | 0 (inactive) | 0 (inactive) | 0 (inactive) | 0.15 (inactive) | 0.135 (inactive) | 0.278 (inactive) | –
Cc1cccc(-c2nc(Nc3ccncn3)c3sccc3n2)n1 | 1 (inactive) | 3 (active) | 4 (active) | 0.405 (inactive) | 0.667 (active) | 0.75 (active) | –
COC(=O)c1cccc2oc(-c3cccc(OC)c3NC(=O)c3cc(-c4ccccc4)on3)nc12 | 0 (inactive) | 0 (inactive) | 0 (inactive) | 0.351 (inactive) | 0.333 (inactive) | 0.312 (inactive) | –
NCC(c1cccs1)S(=O)(=O)c1ccccc1 (configuration not stated) | 1 (inactive) | 1 (inactive) | 2 (active) | 0.15 (inactive) | 0.05 (inactive) | 0.0556 (inactive) | –
O=C(NCc1cc(Cl)cc(Cl)c1)c1c(C(F)(F)F)nc2ccccn12 | 0 (inactive) | 1 (inactive) | 0 (inactive) | 0.158 (inactive) | 0.333 (inactive) | 0.312 (inactive) | –
O=C([C@@H](c1ccc(Cl)cc1)c1cccnc1)N1CCN(c2ccc(C(F)(F)F)cc2)CC1 | 0 (inactive) | 2 (active) | 4 (active) | 0.75 (active) | 0.722 (active) | 0.75 (active) | –
Nc1ncnc2c1c(-c1cnc3ccccc3c1)nn2CC1CCNCC1 | 0 (inactive) | 0 (inactive) | 0 (inactive) | 0.2 (inactive) | 0.278 (inactive) | 0.5 (active) | –
O=C(NC1CCN(c2ccnc3ccccc23)C1)c1cccc(C(F)(F)F)c1 (configuration not stated) | 0 (inactive) | 0 (inactive) | 0 (inactive) | 0.135 (inactive) | 0.556 (active) | 0.938 (active) | –
COc1cccc(OC)c1C(=O)Nc1ccc(Cl)c(-c2nc3ccccc3s2)c1 | 2 (active) | 2 (active) | 2 (active) | 0.4 (inactive) | 0.5 (active) | 0.625 (active) | –
COc1cc(C2=NCCN2)cc2cc(-c3ccc(C4=NCCN4)cc3)oc12 | 0 (inactive) | 0 (inactive) | 0 (inactive) | 0.1 (inactive) | 0.027 (inactive) | 0.0303 (inactive) | –
COc1cccc(-c2nc3c(N4CCCC4)cccc3n2CC2CCCN2)n1 (configuration not stated) | 4 (active) | 4 (active) | 4 (active) | 0.35 (inactive) | 0.778 (active) | 0.75 (active) | –

Compound | phenotypic severity score ([1]; 24 h) | phenotypic severity score ([1]; 48 h) | phenotypic severity score ([1]; 72 h) | drug effect ([2]; 24 h) | drug effect ([2]; 48 h) | drug effect ([2]; 72 h) | XTT viability [3] [%]
Cc1cccnc1NC(=O)c1cccc(OCc2c(C)noc2C)c1 | 0 (inactive) | 0 (inactive) | 0 (inactive) | 0.0909 (inactive) | 0.15 (inactive) | 0.127 (inactive) | –
CC(C(=O)Nc1ccc2oc(-c3ccncc3)nc2c1)c1ccccc1 (configuration not stated) | 1 (inactive) | 0 (inactive) | 0 (inactive) | 0.182 (inactive) | 0.35 (inactive) | 0.345 (inactive) | –
O=C1N(Cc2cc3ccccc3s2)CC2CN(Cc3ccccc3)CCN12 (configuration not stated) | 0 (inactive) | 0 (inactive) | 0 (inactive) | 0.182 (inactive) | 0.3 (inactive) | 0.236 (inactive) | –
O=C(Nc1ccc2c(c1)B(O)OC2)c1ccccc1C(F)(F)F | 0 (inactive) | 0 (inactive) | 0 (inactive) | 0.1 (inactive) | 0.0556 (inactive) | 0.167 (inactive) | –
COc1ccc(S(=O)(=O)Nc2ccc(CN3CCN(C(=O)c4cccc(C#N)c4)CC3)cc2)cc1 | 0 (inactive) | 0 (inactive) | 1 (inactive) | 0.1 (inactive) | 0.111 (inactive) | 0.188 (inactive) | –
CCOc1ccc(-c2nc(CNCCc3ccc(F)cc3)cs2)cc1 | 0 (inactive) | 0 (inactive) | 0 (inactive) | 0.273 (inactive) | 0.4 (inactive) | 0.632 (active) | –
O=C(NC1CC1)c1ccc(CSCc2ccccc2Cl)o1 | 1 (inactive) | 0 (inactive) | 1 (inactive) | 0.405 (inactive) | 0.444 (inactive) | 0.562 (active) | –
COc1cc(NC(=O)Cc2nn(C)c(=O)c3ccccc23)ccc1Cl | 0 (inactive) | 0 (inactive) | 0 (inactive) | 0.105 (inactive) | 0.111 (inactive) | 0.0625 (inactive) | –
Cc1noc(C)c1C(=O)N1CCCC(c2[nH]c3c(C)cccc3c2-c2ccncc2)C1 (configuration not stated) | 4 (active) | 4 (active) | 4 (active) | 0.35 (inactive) | 0.5 (active) | 0.778 (active) | –
Nc1ncc(Br)cc1-c1nc2cc(Cl)cnc2[nH]1 | 0 (inactive) | 0 (inactive) | 0 (inactive) | 0.1 (inactive) | 0.111 (inactive) | 0.188 (inactive) | –
COc1ccc(C2=NCCN2)cc1-c1cn(-c2cccc(C3=NCCN3)c2)nn1 | 0 (inactive) | 0 (inactive) | 0 (inactive) | 0.1 (inactive) | 0.111 (inactive) | 0.25 (inactive) | 85.9
Clc1cccc(CO[C@H]2CCc3ccccc3[C@@H]2n2ccnn2)c1 | 3 (active) | 4 (active) | 4 (active) | < 0 (inactive) | 0.1 (inactive) | 0.158 (inactive) | 80.7
O=C(Nc1nc(-c2ccccn2)cs1)C1CC1c1ccccc1F (configuration not stated) | 0 (inactive) | 0 (inactive) | 0 (inactive) | 0.182 (inactive) | 0.3 (inactive) | 0.127 (inactive) | 71.7
Cc1[nH]c2cc(F)cc(F)c2c(=O)c1-c1ccc(Oc2ccc(OC(F)(F)F)cc2)cc1 | 2 (active) | 4 (active) | 4 (active) | 0.45 (inactive) | 0.778 (active) | 0.75 (active) | 74.6
COc1ccc2nc(C)cc(OCC(=O)Nc3ccccc3OC)c2c1 | 0 (inactive) | 0 (inactive) | 0 (inactive) | 0.2 (inactive) | 0.278 (inactive) | 0.25 (inactive) | 108
COc1cc(C2=NCCN2)ccc1-c1cn(-c2cccc(C3=NCCN3)c2)nn1 | 1 (inactive) | 0 (inactive) | 0 (inactive) | 0.25 (inactive) | 0.297 (inactive) | 0.394 (inactive) | 72.8
c1ccc(Oc2ccc(-c3cncc(-c4ccc5[nH]ccc5c4)n3)cc2)cc1 | 0 (inactive) | 0 (inactive) | 2 (active) | 0.6 (active) | 1 (active) | 1 (active) | 3.06
COc1ccc(Cn2cnc3c(-c4ccco4)nc(Cl)nc32)cc1 | 0 (inactive) | 0 (inactive) | 0 (inactive) | 0.105 (inactive) | 0.0556 (inactive) | 0.125 (inactive) | 98.6
CCOc1ccc2cc(-c3nn(C(C)(C)C)c(N)c3C(N)=O)cnc2c1 | 0 (inactive) | 0 (inactive) | 0 (inactive) | 0.2 (inactive) | 0.243 (inactive) | 0.389 (inactive) | –
COC(=O)C1=C(C)NC(C)=C(C(=O)OC(C)C)C1c1cccc2nonc12 (configuration not stated) | 2 (active) | 0 (inactive) | 0 (inactive) | 0.15 (inactive) | 0.189 (inactive) | 0.111 (inactive) | 63.2
N#Cc1ccc(-c2cnc(N)c(-c3ccc(C(N)=O)cc3)n2)cc1 | 2 (active) | 2 (active) | 4 (active) | 0.027 (inactive) | 0.333 (inactive) | 0.5 (active) | –
